# Test results published in PubChem BioAssay.
# Active and inactive are the calls of the source.
# Legend:
# [1] = compound effects on lung adenocarcinoma cell viability – A549, calcein-AM fluorescence, 48 h, basal, profiling panel (AID 1162); settings: higher = more signal
# [2] = compound effects on differentiated 3T3-L1 adipocyte viability – cell-based, 3T3-L1 adipocytes, calcein-AM fluorescence, 48 h, basal, profiling panel (AID 1163); settings: 3T3-L1 adipocytes viability, higher = more signal
# [3] = compound effects on hepatocellular carcinoma cell viability – HepG2, calcein-AM fluorescence, 48 h, basal, profiling panel (AID 1164); settings: higher = more signal
# [4] = compound effects on multiple myeloma cell viability – MM1S, calcein-AM fluorescence, 48 h, basal, profiling panel (AID 1165); settings: higher = more signal;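 further: viability of MM1S multiple myeloma cells under basal unstimulated conditions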
# [5] = calcein-AM signal in unstimulated myeloma cells – cell-based, calcein-AM fluorescence, 48 h, PK04 Diversity Set, profiling panel (AID 1166); settings: RPMI8226 myeloma viability, higher = more signal;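 further: cells grown under basal conditions without added stimulus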
# [6] = JC-1 mitochondrial signal, unstimulated HepG2 cells – cell-based, JC-1 fluorescence, 24 h, 100 nL compound, profiling panel (AID 1167); settings: HepG2 mitochondrial potential, higher = more signal
# [7] = JC-1 mitochondrial signal, unstimulated adipocytes – cell-based, JC-1 fluorescence, 3T3-L1 adipocytes, 24 h, 100 nL compound, profiling panel (AID 1168); settings: JC-1 mitochondrial fluorescence, higher = more signal, called active from +8 up or from −8 down
# [8] = JC-1 mitochondrial signal, unstimulated myeloma cells – cell-based, JC-1 fluorescence, RPMI8226, 24 h, 100 nL compound, profiling panel (AID 1169); settings: JC-1 mitochondrial potential fluorescence, higher = more signal
# [9] = JC-1 mitochondrial signal, unstimulated MM1S myeloma – cell-based, JC-1 fluorescence, 24 h, 100 nL compound, profiling panel (AID 1170); settings: MM1S mitochondrial potential, higher = more signal
# [10] = resazurin metabolic signal in A549 cells – cell-based, resazurin fluorescence, 24 h, PK04 Diversity Set, profiling panel (AID 1171); settings: A549 viability, higher = more signal, called active from +8 up or from −8 down
# Further: test concentration not given here.
SMILES,z-score [1],z-score [2],z-score [3],z-score [4],z-score [5],z-score [6],z-score [7],z-score [8],z-score [9],z-score [10]
[N-]=[N+]=Nc1ccccc1[C@H]1OC(c2ccc(OCCCO)cc2)=N[C@@]1(Cc1ccccc1)C(=O)N1CCCCC1,-0.127,-0.019,-0.683,-3.09,-3.83,-0.251,1.44 (inactive),-1.15,-2.77,-2.29 (inactive)
COCC1=C2[C@@H](CCc3ccccc3)OB(O)C[C@@H]2[C@@H]2C(=O)C=CC(=O)[C@@H]2C1,0.144,-0.147,-0.165,-3.4,-3.63,-3.14,-2.12 (inactive),-0.654,-2.55,-0.648 (inactive)
COCCCNC(=O)[C@]1(CCS(=O)(=O)c2ccccc2)N=C(c2ccc(OCCCO)cc2)O[C@@H]1c1ccccc1N=[N+]=[N-],0.76,0.108,0.683,-1.41,-0.311,-0.0945,-0.594 (inactive),-0.986,-0.754,0.265 (inactive)
COC(=O)[C@@]1(Cc2ccccc2)[C@H]2c3cc(C(=O)N(C)C)n(CCN4CNCC4=O)c3C[C@H]2CN1C(=O)c1ccccc1,0.134,-0.391,0.0701,0.0517,-0.002,0.196,-0.179 (inactive),-0.874,1.46,0.293 (inactive)
COC(=O)[C@@]1(Cc2ccc(OC)cc2)[C@H]2c3cc(C(=O)N(C)C)n(C[C@H](O)CO)c3C[C@H]2CN1C(=O)c1ccccc1,-0.93,-0.503,-0.285,-1.99,-1.79,0.906,-0.871 (inactive),-0.847,-1.03,-0.816 (inactive)
CN(C)CCCNC(=O)[C@@H]1c2ccccc2C(=O)N(Cc2ccccc2Cl)[C@H]1c1ccc(CO)cc1,0.904,0.841,0.112,-0.147,-0.872,1.5,0.517 (inactive),0.114,0.599,0.508 (inactive)
O=C1O[C@H](c2ccccc2)[C@H](c2ccccc2)N2[C@H]1[C@@H](C(=O)Nc1nc3ccccc3s1)[C@]1(C(=O)Nc3ccccc31)[C@H]2c1ccc(OCCO)cc1,-0.52,0.0354,0.349,-1.68,-1.35,-1.99,3.24 (inactive),-1.07,-1.83,0.0237 (inactive)
COc1ccc(CCN2C(=O)[C@@]3(Cc4ccccc42)c2ccccc2C(=O)N(Cc2ccccc2OC)[C@H]3c2ccc(CO)cc2)cc1,-0.391,0.677,-0.264,-1.98,-0.996,0.0826,0.16 (inactive),0.718,0.464,0.271 (inactive)
CN1C(=O)C2C=CC(C(O)c3ccccn3)N(N(c3ccccc3)c3ccccc3)C2C1=O (stereo not given),-0.711,-1.63,-0.108,0.0262,-0.771,-1.53,-0.695 (inactive),0.305,-0.468,-0.859 (inactive)
NC(N)=NCCCn1cc(CNC(=O)[C@@H](N)Cc2ccccc2)nn1,-0.531,-0.637,-0.948,-0.0334,-1.23,-0.868,-0.283 (inactive),0.714,0.225,-0.414 (inactive)
CC(C)[Si](C#C[Si](C(C)C)(C(C)C)C(C)C)(O[C@H](C)c1cn([C@H](CO)Cc2ccccc2)nn1)C(C)C,1.11,-0.355,0.341,-2.37,0.482,0.376,0.727 (inactive),0.362,-0.156,0.637 (inactive)
COc1cc(OC)c(C(O)C2C=CC3C(=O)N(c4ccccc4)C(=O)C3N2Nc2ccccc2)cc1Br (stereo not given),1.84,-1.48,0.0936,0.251,-0.562,-2.11,-0.602 (inactive),0.292,-0.761,0.439 (inactive)
NC(=O)NCC#Cc1ccc2c(c1)[C@]1(C(=O)N2)[C@H](C(=O)O)[C@H]2C(=O)O[C@H](c3ccccc3)[C@H](c3ccccc3)N2[C@@H]1c1ccc(OCCO)cc1,0.0179,0.359,-0.519,0.231,0.12,-2.3,-0.483 (inactive),0.00293,0.12,0.721 (inactive)
CCCC[C@@H]1C[C@H]1[C@@H](NC(=O)Cc1ccccc1)c1ccc(-c2ccccc2)cc1,-0.902,-0.12,-0.323,-0.378,-1.48,-0.929,-0.118 (inactive),0.043,-1.71,0.261 (inactive)
COC(=O)c1c(CC[C@@H](CO)NC(=O)N[C@H](Cn2cc(C3(O)CCCCC3)nn2)C(C)C)oc(C(C)=O)c1C(=O)OC,-0.233,1.36,-0.134,-0.722,0.0074,0.74,0.595 (inactive),0.355,-0.202,-1.06 (inactive)
COCCOC(=O)N1C(=O)[C@@]2(c3cc(C#CC4=CCCCC4)ccc31)[C@H](c1ccccc1OCCO)N1[C@H](c3ccccc3)[C@H](c3ccccc3)OC(=O)[C@H]1[C@@H]2C(=O)N1CCCCCCC1,-2.1,0.443,-0.599,-2.38,-2.38,0.737,0.262 (inactive),-0.934,-1.31,0.0309 (inactive)
CCOC(=O)C1CCCCN1 (stereo not given),-0.293,0.542,0.0621,0.481,0.166,-0.319,0.121 (inactive),0.292,0.319,-0.642 (inactive)
Cc1ccc(S[C@]2(C(=O)O)CC(=O)N(Cc3cc(C(F)(F)F)cc(C(F)(F)F)c3)[C@@H]2c2ccc(CO)cc2)cc1,-0.192,-0.228,-0.618,-0.424,-0.82,-0.555,-0.717 (inactive),0.83,-0.694,-0.0055 (inactive)
O=C1O[C@@H](c2ccccc2)[C@@H](c2ccccc2)N2[C@@H](c3ccccc3OCCO)[C@]3(C(=O)Nc4ccc(C#CCCO)cc43)[C@@H](C(=O)N3CCCCCCC3)[C@H]12,0.22,0.251,0.717,-1.68,-4.14,0.548,0.363 (inactive),-1.11,-1.63,-0.184 (inactive)
Cc1cc(C)cc(N2C(=O)CSC2c2cccc([N+](=O)[O-])c2)c1 (stereo not given),0.377,-0.28,0.0887,1.22,0.699,1.43,0.786 (inactive),-0.445,-0.541,-0.661 (inactive)
COC(=O)[C@@]1(Cc2ccc(OC)cc2)[C@H]2c3cc(C(=O)N(C)C)n(Cc4ccc(Cl)c(C(F)(F)F)c4)c3C[C@H]2CN1C(=O)c1ccccc1,-0.585,-0.88,-0.585,-1.93,-2.39,0.765,-0.938 (inactive),-0.652,-1.69,-1.83 (inactive)
O=C(NCC(F)(F)F)[C@@H]1c2ccccc2C(=O)N(Cc2ccc(OC(F)(F)F)cc2)[C@H]1c1ccc(CO)cc1,0.0723,-0.302,-0.27,-0.404,-0.207,1.66,0.506 (inactive),0.941,-0.54,1.01 (inactive)
[N-]=[N+]=NCc1ccccc1[C@H]1OC(c2ccc(OCCCO)cc2)=N[C@@]1(CCS(=O)(=O)c1ccccc1)C(=O)N1CCCCC1,0.481,1.03,-0.0898,-0.133,-0.946,-0.0617,1.04 (inactive),-1.11,-1.11,-0.743 (inactive)
O=C1O[C@@H](c2ccccc2)[C@@H](c2ccccc2)N2[C@@H](c3ccc(OCCO)cc3)[C@]3(C(=O)Nc4ccccc43)[C@@H](C(=O)O)[C@H]12,-0.644,0.624,-0.888,0.243,-0.146,-1.36,-0.174 (inactive),-0.0788,-1.13,0.225 (inactive)
CCOC(=O)C[C@H]1[C@H](OC(=O)c2cc3ccccc3oc2=O)[C@@H](NC(=O)c2ccc(-c3ccccc3)cc2)c2cc(OCCCO)ccc2N1C(=O)c1ccc2ccccc2n1,0.224,0.198,1.25,0.0181,0.624,0.259,-0.023 (inactive),0.174,-0.122,0.73 (inactive)
CCCCC(=C=CC[C@@H](O)c1ccccc1OCCO)C[C@@H](O)COCc1ccccc1,0.75,0.52,0.522,-2.34,-2.12,0.554,0.623 (inactive),-0.261,0.13,0.607 (inactive)
COC(=O)[C@@]1(Cc2ccccc2)[C@H]2c3cc(C(=O)N(C)C)n(Cc4c(CO)[nH]cc(C)c4=O)c3C[C@H]2CN1C(=O)c1ccccc1,-0.218,-0.284,1.2,-0.979,-0.247,1.34,-0.235 (inactive),0.445,-0.491,-0.25 (inactive)
CCOC(=O)C[C@H]1[C@H](OC(=O)c2cc3ccccc3oc2=O)[C@@H](NC(=O)c2ccc(-c3ccccc3)cc2)c2cc(OCCCO)ccc2N1C(=O)c1ccccc1,0.182,1.82,0.404,0.172,-0.841,1.27,-0.445 (inactive),-0.337,-0.595,-1.1 (inactive)
